According to PMC4336329 (PLoS ONE, 2015):
The campaign covered roughly 310,000 compounds. About 14,000 (4.5%) showed an effect of 50% or more. The effect is printed as a negative number. For the sample, strong results were picked, then their nearest neighbours and some compounds at random.

What follows are compounds tested against human ether-à-go-go-related gene (hERG) potassium channel (human, UniProt Q12809) (assay: primary screen, population patch clamp on CHO cells stably expressing hERG; higher = less effect of the substance).
Chain of human ether-à-go-go-related gene (hERG) potassium channel (Q12809 whole entry, looked up): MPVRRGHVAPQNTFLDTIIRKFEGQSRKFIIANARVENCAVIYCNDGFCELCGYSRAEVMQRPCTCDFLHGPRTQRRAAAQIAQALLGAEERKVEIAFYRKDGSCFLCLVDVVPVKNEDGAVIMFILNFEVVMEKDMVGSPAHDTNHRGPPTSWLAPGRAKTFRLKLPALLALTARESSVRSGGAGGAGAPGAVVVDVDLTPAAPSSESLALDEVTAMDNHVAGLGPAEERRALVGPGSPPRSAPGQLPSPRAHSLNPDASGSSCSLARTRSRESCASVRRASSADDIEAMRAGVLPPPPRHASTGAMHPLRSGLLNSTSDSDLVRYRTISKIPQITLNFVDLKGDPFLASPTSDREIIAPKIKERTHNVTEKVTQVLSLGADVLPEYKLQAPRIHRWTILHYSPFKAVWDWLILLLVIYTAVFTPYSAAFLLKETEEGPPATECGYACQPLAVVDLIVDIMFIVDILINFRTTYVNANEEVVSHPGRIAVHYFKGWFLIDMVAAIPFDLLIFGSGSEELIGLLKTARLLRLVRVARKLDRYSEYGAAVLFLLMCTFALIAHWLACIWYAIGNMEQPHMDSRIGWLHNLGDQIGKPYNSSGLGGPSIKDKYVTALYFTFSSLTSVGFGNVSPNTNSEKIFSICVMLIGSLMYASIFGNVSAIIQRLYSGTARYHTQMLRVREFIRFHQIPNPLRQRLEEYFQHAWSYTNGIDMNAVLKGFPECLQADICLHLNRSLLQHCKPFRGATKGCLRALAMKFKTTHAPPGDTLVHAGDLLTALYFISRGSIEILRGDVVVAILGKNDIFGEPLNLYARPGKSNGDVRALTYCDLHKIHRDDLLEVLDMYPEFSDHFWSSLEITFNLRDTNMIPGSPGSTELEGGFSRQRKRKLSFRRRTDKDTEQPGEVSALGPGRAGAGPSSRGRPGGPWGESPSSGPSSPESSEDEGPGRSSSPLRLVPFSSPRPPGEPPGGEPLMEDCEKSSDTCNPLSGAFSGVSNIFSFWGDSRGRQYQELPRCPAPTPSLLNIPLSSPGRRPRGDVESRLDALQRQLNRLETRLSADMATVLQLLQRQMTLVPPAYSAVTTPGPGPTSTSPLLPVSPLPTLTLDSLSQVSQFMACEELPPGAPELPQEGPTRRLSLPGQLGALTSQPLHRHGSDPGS
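Also: peak tail current of the secondary pulse compared with the same well before compound.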

Compound	hERG current change (%, negative = inhibition) at 10uM [%]
N#CC1=C(Nc2ccccc2)SC=C(c2ccc(Br)cc2)N=C1N1CCOCC1	-64.7
CC(C(=O)N1CCc2ccccc21)N1CCN(S(=O)(=O)c2cccs2)CC1 (centres unmarked)	-28.8
CN(C)CCCNc1ncnc2c1c(-c1ccccc1)cn2-c1ccccc1	-64.4
CCC(C)n1c(=S)[nH]c2ccccc2c1=O (centres unmarked)	-0.621
O=C(CN1C(=O)COc2ccccc21)NCCN1CCC(Cc2ccccc2)CC1	-56.6
CCOc1cc(/C=C\[N+](=O)[O-])ccc1OCC(=O)N1CCOCC1	-50.5
CCCn1c(NCc2cccc(OC)c2O)nc2ccccc21	-18.1
O=C(CCC1CCCCC1)N1CCN(Cc2ccc3c(c2)OCO3)CC1	-67.2
C1CCN(Cc2nnnn2C2CCCC2)CC1	11.4
CN1CCN(S(=O)(=O)c2cccc(C(=O)Nc3cc(Cl)ccc3N3CCOCC3)c2)CC1	-42.3
Cc1cc(C)nc(/N=C(\N)Nc2ccc3c(c2)OCCO3)n1	6.67
Cc1nc2c(Br)c3nc(C(F)(F)F)[nH]c3c(Br)c2[nH]1	-4.86
CCN1CCN(C(=O)c2ccccc2N(C)S(=O)(=O)c2ccc(C)cc2)CC1	2.03
O=C(NCCc1ccccn1)c1ccc(OC(F)F)cc1	-24.7
CCCNC(=O)c1cc(-c2ccccc2)c(N2CCCCC2)s1	14.2
CN(C)CCNC(=O)c1cccc(NS(=O)(=O)c2ccc(Cl)c(Cl)c2)c1	0.919
COc1ccc(CNC(=O)C2=CC(c3ccc(OC)cc3)=NS(=O)(=O)N2C)cc1	-54.5
CCCCCC(=O)N1CCN(CCN=CC2=C(O)CC(c3ccc(OC)c(OC)c3)CC2=O)CC1 (centres unmarked)	-78.8
CC(C)O.CCCC1(CCC)NC(=O)N(CC(=O)N2CCN(C(=O)c3ccco3)CC2)C1=O	5
Cc1cc(/C=C(/C#N)c2nc3ccccc3[nH]2)c(C)n1-c1ccccc1C(=O)O	15.8
O=C(NCc1ccc(-c2nc3ccccc3s2)cc1)c1cc2ccccc2o1	-1.71
CCCCn1c(=O)[nH]c(=O)c2c1nc(-c1cc(Cl)c(OC)c(OC)c1)n2C	16.2
COc1ccc(CC(=O)NC(C)c2nnc(SCCOc3ccc(OC)cc3)n2C)cc1 (centres unmarked)	-11.2

Compound	hERG current change (%, negative = inhibition) at 10uM [%]
CC(C)OC(=O)c1c2c(n3ccccc13)C(=O)c1ccccc1C2=O	5.73
Cc1ccc([N+](=O)[O-])cc1NC(=O)CN1CCCCC1	-11.7
CC1CN(S(=O)(=O)c2cccc(C(=O)NCCCn3ccnc3)c2)CC(C)O1.Cl (centres unmarked)	6.18
CN(C)CCCN(C(=O)c1ccc(S(=O)(=O)N2CCCC2)cc1)c1nc2c(F)cc(F)cc2s1.Cl	-44.3
Cc1ccc2c(c1)COc1c3ccc(C(=O)NCC4CC4)cc3nn1-2	-6.56
COc1cc2c(=O)n(Cc3ccco3)c(=O)n(CC(=O)c3ccc(Br)cc3)c2cc1OC	-3.02
CC12CCC(C(=O)NC3CCCCC3)([C@H](Br)C1=O)C2(C)C (some centres unmarked)	10.6
CC(C)CSc1nsc(N)n1	23.1
COC(=O)CNC(=O)C12CC3CC(C1)CC(c1ccc(C)cc1)(C3)C2	12.9
Cc1ccc(C(=O)Nc2ccc3cn[nH]c3c2)cc1S(=O)(=O)N1CCOCC1	-8.78
CCc1c(C)nc2ncnn2c1N1CCC(C(=O)NCc2ccc3c(c2)OCO3)CC1	-68.7
O=C(CN1CCC(NC(=O)Nc2ccccc2)CC1)Nc1cccc([N+](=O)[O-])c1	-40.6
Cc1ccc(N2C(=O)CC(Nc3ccc(Cl)c(S(=O)(=O)N(C)C)c3)C2=O)c(C)c1 (centres unmarked)	-4.31
O=C(c1ccc(Oc2ccc([N+](=O)[O-])cc2Cl)cc1)N1CCCC1	-32.2
COc1ccc(NC(=O)Cn2c(=O)cnc3ccccc32)cc1S(=O)(=O)N1CCCCC1	-10.9
CN(Cc1cnccn1)C(=O)C1CCC(=O)N(CCc2ccc(Cl)cc2)C1 (centres unmarked)	-67.9
COc1ccc(C(=O)CSc2nnc(NC(=O)C3CC(=O)N(c4cccc(OC)c4)C3)s2)cc1 (centres unmarked)	15.6
Cn1c(=O)c2c(nc(NC3CCCCC3)n2Cc2ccccc2)n(C)c1=O	14.2
COc1cccc(-c2nn(-c3ccccc3)cc2CN(C)Cc2ccno2)c1	3.65
CCC(=O)NC(=S)Nc1ccc(N2CCOCC2)cc1	-2.62
CCN(Cc1nc2cc(Cl)ccc2c(=O)[nH]1)C(=O)c1cccc(NC(=O)c2cccs2)c1	-24.7
COc1ccc2nc(/N=C/c3c(O)n(-c4cccc(Cl)c4)c(=O)[nH]c3=O)sc2c1	2.53
CCCn1nc(Oc2nc(NCC)nc(NC(C)C)n2)ccc1=O	1.01

Compound	hERG current change (%, negative = inhibition) at 10uM [%]
Cc1nc2ccc(NC(=O)c3ccc(Cl)c(S(=O)(=O)N(C)c4ccccc4)c3)cc2s1	10.3
Cc1ccc(NS(=O)(=O)c2ccc(C(=O)NCc3ccccn3)cc2)cc1	18.8
c1ccc(-n2cc(CN3CCCC(CN4CCCC4)C3)c(-c3ccc4c(c3)OCO4)n2)cc1 (centres unmarked)	-29.2
c1ccc(C[C@H]2CNCCN2CCc2cccc3ccccc23)cc1	-35.6
Cc1cc(NC(=O)CCC(=O)N(CCC(C)C)C(C(=O)NC2CCCC2)c2ccccc2C)no1 (centres unmarked)	-21.5
CCn1c(SCC(=O)N2CCN(c3ccc(Cl)cc3)CC2)nc2ccccc2c1=O	8.79
Cc1oc(-c2cccc(Cl)c2)nc1CN1CCC(C(=O)NCc2ccco2)CC1	-78
Cc1ccc(C(C(=O)NC2CCCCC2)N(Cc2cccnc2)C(=O)C2COc3ccccc3O2)o1 (centres unmarked)	-59.7
Clc1ccc(OCCN2CCCCC2)c(Cl)c1.O=C(O)C(=O)O	-16.2
CC(=O)C(Sc1ccc2nnc(-c3ccc(F)cc3)n2n1)C(C)=O	8.13
CC(=O)c1cccc(NC(=O)N2CCC(c3ccc(C)cc3)C2)c1 (centres unmarked)	-13.8
CCn1c(SCC(=O)N2CCc3ccccc32)nnc1-c1ccncc1	-7.04
Cc1nn(C)c(C)c1S(=O)(=O)N1CCCC(C(=O)N2CCN(c3ccc(Cl)cc3)CC2)C1 (centres unmarked)	-70.4
Cl.Fc1ccccc1COc1ccc(Br)cc1CNCc1cccnc1	-70.2
COc1cc(CNc2ncc(-c3ccc(Cl)cc3)n2C)cc(OC)c1OC.O=C(O)C(=O)O	-66.9
CC1CCN(S(=O)(=O)c2cc([N+](=O)[O-])ccc2Cl)CC1	-24
NC(=O)c1cc(S(=O)(=O)N2CCN(c3ccc([N+](=O)[O-])cc3)CC2)cs1	-74.4
CCC(=O)N1CCN(c2nc(C)nc3sc(C)c(C)c23)CC1	-62
COc1ccc(OC)c(-c2csc(NC(=O)CN3C(=O)C4CCCCC4C3=O)n2)c1 (centres unmarked)	-0.554
CCc1ccccc1NC(=O)CCC(=O)N1CCSc2ccccc21	-14.7
COc1c(C)cccc1C(=O)Nc1ccc(N2CCN(S(C)(=O)=O)CC2)cc1	5.12
CCN(CC)CCN(C(=O)c1ccc(S(=O)(=O)N2CCCCC2)cc1)c1nc2cc3c(cc2s1)OCO3.Cl	-37.6
Cc1ccc(NCc2nnc(SCC(=O)NCc3ccco3)n2CC2CCCO2)cc1Cl (centres unmarked)	-7.7

Compound	hERG current change (%, negative = inhibition) at 10uM [%]
CN(Cc1ccc(-n2cccn2)cc1)Cc1cn(C)nc1-c1ccccc1F	-74.9
COc1ccc(N2CCCC2=N)c(OC)c1.Cl	12.7
O=C(c1cnc2nc3ccccc3n2c1)c1cc(F)ccc1O	2.44
Cc1n[nH]c(C)c1S(=O)(=O)NCCc1ccc(Cl)cc1	5
CCc1nc(SCC(=O)N2c3ccccc3CC2C)c2c(C)c(C)sc2n1 (centres unmarked)	-5.78
Cc1ccccc1NC(=O)CSc1ccc2nnc(-c3ccccn3)n2n1	-23.8
COC(=O)C1=C(c2ccc(OC(F)(F)F)cc2)C[C@@H]2CC[C@H]1N2C(=O)N1CCCC1	-47.9
COc1ccccc1CNS(=O)(=O)c1ccc(Cl)s1	-6.4
Cn1nnc(NC(=O)/C=C/c2ccco2)n1	8.33
COc1ccccc1C1C=C(c2ccc(Cl)cc2)Nc2nc(N3C(=O)CCC3=O)nn21 (centres unmarked)	-32.8
CC(C)(C)c1ccc(-c2n[nH]c(=S)n2C2CCCC2)cc1	4.01
C=CCn1c(=O)/c(=C\c2ccccn2)s/c1=C(/C#N)C(=O)NCC1CCCO1 (centres unmarked)	-3.51
COc1ccc(-n2cnc3cc(C(=O)NCCN4CCOCC4)ccc32)cc1	-23.8
COc1cccc(CN(C)CC(=O)NCc2ccc(C)cc2)c1.O=C(O)C(=O)O	-49.3
C=CCn1c(=N)c(C(=O)NCCCOC)cc2c(=O)n3ccccc3nc21	-60.1
Cc1c(NN=C(C#N)C#N)c(=O)n(-c2ccccc2)n1C	13.5
O=C(NC1CCCCC1)C(c1cccs1)N(CC1CCCO1)C(=O)c1csnn1 (centres unmarked)	-16.1
CC1CCCN(CCCOc2ccc(Cl)cc2Br)C1.O=C(O)C(=O)O (centres unmarked)	-70.5
CN(Cc1ccccc1O)CC1CCCN(CCc2ccc(Cl)cc2)C1 (centres unmarked)	-76.1
COc1ccccc1C(=O)NCCSCc1c(F)cccc1Cl	-15.4
O=C(c1ccc(N2CCCCC2)c([N+](=O)[O-])c1)N1CCOCC1	-22.6
CN(Cc1ccccn1)Cc1cn(Cc2ccccc2)nc1-c1ccc2c(c1)OCO2	-20.6
O=C(CNCC1CCCO1)Nc1ccccc1N1CCCCCC1.O=C(O)C(=O)O (centres unmarked)	-6.51
